In the library only some 28% were active in any assay of this set; here they are far more common.
D1 mod – D1 CRE-luciferase signal change, two-sided – cell-based, HEK293 D1, dopamine EC30, D1 allosteric modulator project, primary screen | D(1A) dopamine receptor (Homo sapiens), P21728 | dopamine EC30 potentiation; actives deviate in either direction | B-score at 10 µM | hit rate 5.9% among 58,000;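 active means luminescence count or its row- and column-corrected plate score outside the 99.7% band of the plate's sample wells, on either side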
CYP2C19 activ – human CYP2C19 activators, primary screen, biochemical, luminescence; 96,000 tested, under 10 active; AID 1025, 2008; activation factor at 5 µM; Cytochrome P450 2C19 (Homo sapiens), P33261; recombinant CYP2C19, luciferin-H EGE luminescence; hits give high values; 0 = fully inhibited enzyme, 1 = untreated enzyme;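 active means activation factor of at least 2 at 5 µM in the primary screen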
CYP2C9 inhib – blockers of cytochrome P450 2C9 activity – biochemical, luminescence, ADME assay, primary screen; P11712; inhibition, % at 5 µM; hit rate 20% among 96,000; CYP2C9 Supersomes, luciferin-H conversion;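 active means blocking of liver enzyme CYP2C9 beyond about 50% at 5 µM, limit read from the data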
CYP2C9 act – human CYP2C9 activators, primary screen, biochemical, luminescence; Cytochrome P450 2C9 (Homo sapiens), P11712; hit rate 1.4% among 96,000; activation factor at 5 µM; recombinant CYP2C9, luciferin-H conversion; hits give high values; factor 1 = untreated enzyme, 0 = blocked; AID 1024, 2008;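 active means activation factor of 2 or more for CYP2C9 at a 5 µM dose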
DAT uptake mod – changed hDAT dopamine uptake under cocaine IC80, either direction, primary screen, cocaine antagonist project, cell-based, LLC-PK1 hDAT, [14C]-dopamine uptake, MLSMR | AID 449768, 2010 | LLC-PK1 hDAT cells, [14C]-dopamine uptake with cocaine IC80; actives deviate in either direction | Sodium-dependent dopamine transporter (Homo sapiens), Q01959 | hit rate 1.3% among 110,000 | B-score at 10 µM;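 active means Z score or B-score, a plate-position-corrected score, falls beyond the plate's 99.7% confidence bounds, in either direction; inactive means both scores lie inside the 99.7% bounds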
Target sequence (Q01959 whole entry, looked up): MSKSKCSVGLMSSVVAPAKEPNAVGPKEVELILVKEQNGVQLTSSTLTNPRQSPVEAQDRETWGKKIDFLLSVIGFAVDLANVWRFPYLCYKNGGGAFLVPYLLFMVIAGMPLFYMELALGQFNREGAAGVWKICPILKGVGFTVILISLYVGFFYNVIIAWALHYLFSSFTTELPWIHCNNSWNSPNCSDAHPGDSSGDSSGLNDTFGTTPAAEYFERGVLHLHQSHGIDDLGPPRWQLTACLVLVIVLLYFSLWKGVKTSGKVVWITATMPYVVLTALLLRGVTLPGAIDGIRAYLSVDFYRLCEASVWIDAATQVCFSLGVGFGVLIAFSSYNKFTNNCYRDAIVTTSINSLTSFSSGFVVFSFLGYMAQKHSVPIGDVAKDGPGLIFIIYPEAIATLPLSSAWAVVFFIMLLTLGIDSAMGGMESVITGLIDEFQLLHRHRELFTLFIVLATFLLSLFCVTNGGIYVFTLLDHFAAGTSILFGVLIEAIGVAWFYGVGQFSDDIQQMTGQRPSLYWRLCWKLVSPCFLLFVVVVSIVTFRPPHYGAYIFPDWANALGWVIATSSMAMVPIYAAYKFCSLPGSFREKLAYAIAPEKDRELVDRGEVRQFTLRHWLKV
CYP2C19 inh – blockers of cytochrome P450 2C19 activity – biochemical, luminescence, ADME assay, primary screen; P33261; CYP2C19 Supersomes, luciferin-H EGE luminescence, 30 min; inhibition, % at 5 µM; hit rate 21% among 96,000;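 active means CYP2C19 inhibition above a set limit at 5 µM in the primary screen, cut at about 50% in these data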
Hits are given with their value; - = inactive; . = no result given.

SMILES | D1 mod | CYP2C19 activ | CYP2C9 inhib | CYP2C9 act | DAT uptake mod | CYP2C19 inh
CC(=O)Oc1ccccc1-c1nc(C)nc(N(C)C(C)=O)n1 | - | - | - | - | -2.81 | -
O=S(=O)(c1ccccc1)n1ccc(-c2cnc(-c3ccccc3)s2)n1 | . | - | 78.5 | - | - | -
Cc1oc(-c2ccccc2F)nc1CS(=O)(=O)CC(=O)NC1CCCC1 | - | - | 52 | - | - | -
COc1ccc(OC)c(C(=O)CSc2nnc(Cc3cccs3)n2CCc2ccccc2)c1 | . | - | - | - | - | 55
CC(O)C(NS(=O)(=O)c1ccc(Cl)cc1)C(=O)OCc1nnc(-c2ccccc2)o1 (stereo not drawn) | . | - | - | - | - | -
CCCNC(=O)COC(=O)c1ccc(Cl)c(S(=O)(=O)N2CCCC2)c1 | . | - | - | - | - | -
CC(C)[C@H](NC(=O)OC(C)(C)C)c1nnc(SCc2cccc(F)c2)o1 | - | - | - | - | - | -
Cc1ccc(Nc2nc3nonc3nc2N(C)C)cc1 | . | - | - | - | - | -
O=S(=O)(c1ccc(Cl)cc1)N1CCC(N2CCCCCC2)CC1 | . | - | - | - | - | -
CCc1cccc(CC)c1NC(=O)c1cccc(NC(=O)c2ccccc2)c1 | . | - | 73.9 | - | - | -
CC(C)(C)c1ccc(/C([O-])=C(/C(=S)NCc2ccco2)[n+]2ccccc2)cc1 | . | - | - | - | - | -
O=C(Nc1cccnc1)Nc1ccccc1Cl | - | - | - | - | - | -
CCN1C(=O)c2cccc3c(S(=O)(=O)Nc4c(C)n(C)n(-c5ccccc5)c4=O)ccc1c23 | - | - | 58 | - | - | -
COC(=O)c1ccc(CSc2nc(N3CCOCC3)c3c(c2C#N)CC(C)(C)OC3)o1 | . | - | 98 | - | - | 69
COc1ccc(OC)c(Nc2nc(N)nc(CSc3nnc(-c4ccncc4)o3)n2)c1 | . | - | - | - | . | -
CSc1ccccc1NC(=O)CCn1c(=O)sc2ccccc21 | . | - | - | - | - | 51.5
O=C(CSc1ccc2nnc(-c3ccc(Cl)cc3)n2n1)N1CCCC1 | 5.6 | - | - | - | - | -
Cc1ccc(N2CCN(C(=O)CCc3nc4ccccc4[nH]3)CC2)c(C)c1 | . | - | 72 | - | - | 84
CCOC(=O)N1CCC(Nc2cc(C)nc3c(-c4ccccc4OC)c(C)nn23)CC1 | . | - | 79 | - | . | 84
c1ccc(-c2cc3n(c2)CCc2ccccc2-3)cc1 | . | . | . | . | - | .
O=C(CCn1c(=O)sc2ccccc21)Nc1nccs1 | - | - | - | - | - | 83.7
CCOc1cc(NC2CS(=O)(=O)CC2O)c(OCC)cc1NC(=O)c1ccccc1 (stereo not drawn) | - | - | - | - | - | -
Cc1ccc(NS(=O)(=O)c2ccc(NC(=O)CSc3ccc(Cl)cc3)cc2)c(C)c1 | . | - | - | - | - | -
CC(C)c1cc(C(=O)O)n(-c2ccccc2)n1 | . | - | - | - | - | -
CC(NS(=O)(=O)c1ccccc1)C(N)=O (stereo not drawn) | - | - | - | - | - | -
SMILES | D1 mod | CYP2C19 activ | CYP2C9 inhib | CYP2C9 act | DAT uptake mod | CYP2C19 inh
CC(C)OC(=O)c1c(NC(=O)c2cnn3c2NC(c2ccccc2)CC3C(F)F)sc2c1CCCC2 (stereo not drawn) | . | - | - | - | . | -
CCOc1cc(Br)ccc1S(=O)(=O)NCc1ccccc1 | . | - | - | - | . | 71
CN1CCN(CC#CCn2c3ccccc3c3ccccc32)CC1 | - | - | - | - | - | 59
O=C(Nc1ccc(OC(F)F)cc1)Nc1cccc(C(F)(F)F)c1 | . | - | - | - | - | -
Cc1cc(OCC(=O)Nc2ccc(S(=O)(=O)N3CCN(C)CC3)cc2)cc(C)c1Cl | -6.46 | - | - | - | - | -
CCOc1ccc(N(CC(=O)NCC(C)C)S(C)(=O)=O)cc1 | - | - | - | - | - | 60
COc1ccc(Cc2nc(C(=O)Nc3ccc(Cl)cc3)cs2)cc1 | . | - | 89.5 | - | - | 82.6
O=C(Cc1cccc2ccccc12)NNC(=O)Nc1cccc(Cl)c1 | . | - | - | 2.2 | - | 55.6
COC(=O)C1=C(C)OC(N)=C(C#N)C1C1CCCCC1 (stereo not drawn) | - | - | 54 | - | - | 78
CNC(=O)C1CC(=O)N/C(=N/N=C(\C)c2cccs2)S1 (stereo not drawn) | . | - | - | - | - | -
Cc1cc(C(F)(F)F)nn1CC(=O)NCc1ccccc1 | - | - | - | - | - | 52.3
CCSc1nnc(-c2ccc(S(=O)(=O)NCc3cccs3)cc2)o1 | - | - | 70 | - | - | -
Nn1c(SCC(=O)Nc2ccccc2)nnc1-c1cccnc1 | - | - | - | - | - | -
CCCC1C2CN(C(C)C)CC=C2C(C#N)=C(N)C1(C#N)C#N (stereo not drawn) | - | - | - | - | . | -
CCN(CC)c1ccc2cc(-c3nc4ccccc4n3C)c(=O)oc2c1 | - | - | - | - | - | -
CCC(=O)N1CCc2cc(S(=O)(=O)N3CCc4ccccc4C3)ccc21 | - | - | - | - | - | -
CC(C)NC(=O)CN(CCc1ccccc1)S(C)(=O)=O | - | - | - | - | - | 82
O=C(NCCc1ccc(Cl)cc1)C1CCN(c2cnccn2)CC1 | - | - | 66 | - | - | 52
O=C(c1cccc(C(F)(F)F)c1)N1CCN(C2CCCCC2)CC1 | - | - | - | - | - | -
CC1=C(C(=O)OCc2ccccc2)C(c2ccsc2)C(C#N)=C(N)O1 (stereo not drawn) | . | . | . | . | - | .
COc1ccc(-c2nc3ccc(N4CCCC4)cc3c(=O)[nH]2)cc1OC | . | - | - | - | . | -
O=C(c1ccccc1)c1c[nH]c2cc3c(cc2c1=O)OCCO3 | - | . | . | . | - | .
COc1ccc(C2C(C#N)=C(C)NC3=C2S(=O)(=O)c2ccccc23)cc1 (stereo not drawn) | . | . | . | . | - | .
CC1(C)Cc2c(c(N3CCCC3)[nH]c(=S)c2C#N)CO1 | . | - | - | - | . | -
Nc1c(C(=O)NCc2ccc(Cl)cc2)sc2nc3c(c(C(F)(F)F)c12)CCC3 | . | - | 61 | - | - | -
O=C(Nc1ccc2c(c1)OCO2)C1CCN(C(=O)c2cccs2)CC1 | - | - | - | - | - | -
COC(CNC(=O)C1CC(=O)N(CCc2ccccc2)C1)OC (stereo not drawn) | . | - | - | - | - | -
CCN(Cc1ccccc1)S(=O)(=O)c1ccc(S(=O)(=O)N(Cc2cccc(OC)c2)CC2CCCO2)cc1 (stereo not drawn) | . | - | 55 | - | - | -
O/N=C(\c1ccc(Cl)cc1)c1ncc(C(F)(F)F)cc1Cl | . | - | 86 | - | - | 98
CC(C)(C)OC(=O)N1CCC(c2cc(=O)n3[nH]c(-c4ccc(Cl)cc4)cc3n2)CC1 | . | - | - | - | - | -

High-throughput results (PubChem)
